The list is not random: actives were taken first. Their share in the collection is about 1.3%.
SARS 3CLpro inh = SARS-CoV 3CLpro protease inhibition | inhibition, % at 6 µM | P0C6X7 | 0.14% of 290,000 active | recombinant SARS-CoV 3CLpro, quenched FRET peptide cleavage | AID 1706; in the data active = inhibition above about 12%
CCHF vOTU inh = blocks the CCHF virus ovarian tumor domain protease; CCHFV vOTU protease, Pep-AMC fluorescence; inhibition, % at 11.5 µM; 0.55% of 370,000 active; in the data active = inhibition above about 30%
Mtb bLac sens = beta-lactam sensitization of Mtb H37Rv. M. tuberculosis H37Rv growth with meropenem, percent inhibition. inhibition, % at 25 µM. 0.27% of 330,000 active. AID 434955; call rule not given here;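 also: growth measured after seven days incubation then overnight dye step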
ugtP null kill = growth inhibition of S. aureus ugtP deletion strain; growth inhibition, % (no concentration beside the values); S. aureus RN4220 ugtP deletion, OD600 growth, 16 h; 0.54% of 330,000 active; AID 1259309; in the data active = growth inhibition above about 68%
MazF activator = increases E. coli MazEF RNase cleavage of RNA; activation, % at 20 µM; FAM/BHQ RNA-DNA oligo cleavage fluorescence, 5 h; 0.32% of 350,000 active; in the data active = activation above about 50%
Target sequence (P0AE70 whole entry, looked up): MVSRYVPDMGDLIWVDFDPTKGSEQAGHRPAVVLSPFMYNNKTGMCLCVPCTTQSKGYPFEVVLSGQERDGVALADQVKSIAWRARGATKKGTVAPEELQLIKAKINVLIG
Sa RN4220 lethal = kills Staphylococcus aureus RN4220 | S. aureus RN4220 growth, OD600, 16 h | inhibition, % (test concentration not listed) | 0.33% of 330,000 active; in the data active = inhibition above about 85%
Of the large screens only hits and unclear results are named; the others gave an inactive call.

Oc1ccc(/C=N/NC(=S)Nc2cccnc2)c(O)c1O	MazF activator 60.4 (no result: Mtb bLac sens, ugtP null kill, Sa RN4220 lethal)
COc1cccc(C(=O)CC(=O)C(=O)Nc2ccc(C)cc2Cl)c1	ugtP null kill 86.9
C1=C(c2ccc(-c3ccccc3)cc2)Nc2ncnn2C1c1ccco1 (configuration not stated)	MazF activator 344 (no result: Mtb bLac sens)
COC(=O)c1ccccc1C(=O)N1CCCC(C(=O)c2ccc(OC)c(OC)c2)C1 (configuration not stated)	none
COc1ccc(C2CC(c3ccc(Cl)cc3)=NN2c2ccc(S(N)(=O)=O)cc2)cc1 (configuration not stated)	Sa RN4220 lethal 94.0 (no result: SARS 3CLpro inh, Mtb bLac sens)
Cc1[nH]ccc(=O)c1OCc1c(Cl)cccc1Cl	none
O=C(O)CCN(CCC(=O)O)c1ccccc1	none
C[n+]1cccc(C=NNc2nc(Cl)c(C#N)c(Cl)c2Cl)c1	none (no result: SARS 3CLpro inh, CCHF vOTU inh, Mtb bLac sens, MazF activator)
CCN(CC)S(=O)(=O)c1ccc(N=Nc2c(C)[nH]n(C(N)=S)c2=O)cc1	CCHF vOTU inh 31
Cc1c(NC(=S)N/N=C/c2cc([N+](=O)[O-])ccc2O)c(=O)n(-c2ccccc2)n1C	none (no result: ugtP null kill, Sa RN4220 lethal)
Cc1nnc(NN=Cc2ccc(-c3ccccc3F)o2)n1N	none (no result: SARS 3CLpro inh, CCHF vOTU inh, Mtb bLac sens, MazF activator)
CN(C)c1ccc(-c2ccnc3c2CC(C)(C(=O)Nc2cccc(OC(F)(F)F)c2)O3)cc1 (configuration not stated)	none (no result: SARS 3CLpro inh, Mtb bLac sens, ugtP null kill, MazF activator, Sa RN4220 lethal)
Cc1ccc(COc2ccc(Br)cc2C=NO)cc1	ugtP null kill 99.9 (no result: SARS 3CLpro inh, CCHF vOTU inh, Mtb bLac sens, MazF activator)
Cc1[nH]c2ccccc2c1C=NNC(=O)CNC(=O)Cc1ccccc1	none (no result: SARS 3CLpro inh, CCHF vOTU inh, Mtb bLac sens, MazF activator)
CC(=O)N(C)c1ccc(N=Nc2c(C)[nH]n(C(N)=S)c2=O)cc1	none
Cc1cccc(-c2nnc(SCC(=O)Nc3ccc(OCc4ccccc4)cc3)n2Cc2ccco2)c1	none (no result: SARS 3CLpro inh, Mtb bLac sens, ugtP null kill, MazF activator, Sa RN4220 lethal)
CC(=NNC(=O)c1nnn(-c2nonc2N)c1-c1ccc2c(c1)OCO2)c1ccccc1	none (no result: SARS 3CLpro inh, CCHF vOTU inh, Mtb bLac sens, MazF activator)
CC(=O)Nc1cc(C(C)(C)C)c(O)c(C(C)(C)C)c1	none
O=C(Cc1ccc(Br)cc1)NN=Cc1cccnc1	none (no result: SARS 3CLpro inh, CCHF vOTU inh, Mtb bLac sens, MazF activator)
O=[N+]([O-])c1cc([N+](=O)[O-])c2oc(-c3ccccc3)c(Br)c2c1O	ugtP null kill 93.5, Sa RN4220 lethal 91.9 (no result: CCHF vOTU inh, Mtb bLac sens)
Cn1cccc1/C=C1\CC(C(C)(C)C)C/C(=C\c2cccn2C)C1=O (configuration not stated)	MazF activator 107.8
CC(=NNc1cccc(C(=O)O)c1)c1ccc2c(c1)Nc1ccccc1S2	none (no result: SARS 3CLpro inh, CCHF vOTU inh, Mtb bLac sens, MazF activator)
CCNc1nc(NC(C)C)nc(N(n2cnnc2)S(=O)(=O)c2ccc(C)cc2)n1	ugtP null kill 90.2
CCC(=O)Oc1ccc2c(c1)O/C(=C\c1ccco1)C2=O	MazF activator 691.1 (no result: ugtP null kill, Sa RN4220 lethal)
CCCCCCCCOc1ccc(C2CC(=O)NC2=O)cc1 (configuration not stated)	ugtP null kill 92.7
Cc1cc(-c2ccccc2)n(-c2cc(NN=Cc3ccccc3O)ncn2)n1	ugtP null kill 100.7 (no result: SARS 3CLpro inh, CCHF vOTU inh, Mtb bLac sens, MazF activator)
Cc1ccc2c(c1)c(=O)c1c3n2CCN(CC#N)C3CC1 (configuration not stated)	none
O=C(O)c1cccc(NC(=S)NN=Cc2ccccc2OCc2cccc(Br)c2)c1	none (no result: SARS 3CLpro inh, CCHF vOTU inh, Mtb bLac sens, MazF activator)
O=C(CC1CC=CCC(NC(=O)OCC2c3ccccc3-c3ccccc32)C(=O)OCC2CCCN2C1=O)NC(CO)Cc1ccccc1 (configuration not stated)	none (no result: SARS 3CLpro inh, CCHF vOTU inh, Mtb bLac sens, MazF activator)
CC1CN(C(C)CO)C(=O)c2cccc(NC(=O)NC3CCCCC3)c2OC1CN(C)S(=O)(=O)c1ccccc1 (configuration not stated)	none (no result: SARS 3CLpro inh, CCHF vOTU inh, Mtb bLac sens, MazF activator)
CC(=NOc1cccc(F)n1)c1ccc(Cl)cc1Cl	none (no result: SARS 3CLpro inh, CCHF vOTU inh, Mtb bLac sens, MazF activator)
COc1ccc(C(=O)COC(=O)c2c(-c3ccccc3)noc2C)c(OC)c1	MazF activator 67.5 (no result: SARS 3CLpro inh)
O=C(Nc1ccc(O)c(-c2nc3ccccc3s2)c1)c1cc(=O)c2ccccc2o1	none (no result: ugtP null kill, Sa RN4220 lethal)
CN(C)CCCn1c2c3ccccc3ccc2c2oc(=O)c3ccccc3c21	MazF activator 847 (no result: SARS 3CLpro inh, Mtb bLac sens, ugtP null kill, Sa RN4220 lethal)
CCOc1ccc(N/C(SCc2cccc([N+](=O)[O-])c2)=C(/C#N)C(N)=O)cc1	none
FC(F)(F)c1cccc(NC(=S)NCC2COc3ccccc3O2)c1 (configuration not stated)	ugtP null kill 83.3
Cc1n[nH]c(=S)n1N=Cc1ccc(Br)o1	none (no result: SARS 3CLpro inh, CCHF vOTU inh, Mtb bLac sens, MazF activator)
O=C1/C(=C/c2ccc3c(c2)OCO3)SC(=S)N1CCC(=O)N(CCO)c1ccccc1	MazF activator 77 (no result: SARS 3CLpro inh, Mtb bLac sens, ugtP null kill, Sa RN4220 lethal)
c1cc(CNc2ccc3c(c2)OCO3)ccn1	none
CC(C)c1ccc2c(c1)C(c1cccs1)=NNC(c1ccncc1)=N2	none
CC(=O)c1cnc2nc(C(F)(F)F)nn2c1C	MazF activator 80.0
CCOc1ccc(NC(=S)NC(=O)/C=C/c2ccc(Br)cc2)c([N+](=O)[O-])c1	none
COC(=O)NN=Cc1cc2c(cc1Br)OCO2	none (no result: SARS 3CLpro inh, CCHF vOTU inh, Mtb bLac sens, MazF activator)
CCC(C)n1c(=O)c(C(=O)Nc2ccccc2S(N)(=O)=O)c(O)c2ccccc21 (configuration not stated)	Sa RN4220 lethal 103
CC1(C)SC2C(NC(=O)C(N)c3ccccc3)C(=O)N2C1C(=O)OC1OC(=O)c2ccccc21 (configuration not stated)	ugtP null kill 101, Sa RN4220 lethal 100 (no result: SARS 3CLpro inh, CCHF vOTU inh, Mtb bLac sens, MazF activator)
Cn1cccc1/C=C1\Cc2ccccc2C1=O	none
Cc1cc(C)c(C#N)c(SCC(=O)c2cccs2)n1	MazF activator 109
CNC(=S)N1CCN(c2c(F)cc3c(=O)c(C(=O)O)cn(C4CC4)c3c2OC)CC1C (configuration not stated)	ugtP null kill 100, Sa RN4220 lethal 100
COc1ccc(C=c2sc(=CC(=O)c3ccc(C)cc3)[nH]c2=O)c(OC)c1	ugtP null kill 89 (no result: SARS 3CLpro inh, CCHF vOTU inh, Mtb bLac sens, MazF activator)
FC(F)(F)c1ccc(Cl)c(NC(=S)NN=Cc2ccccc2C(F)(F)F)c1	ugtP null kill 86.1 (no result: SARS 3CLpro inh, CCHF vOTU inh, Mtb bLac sens, MazF activator)
COc1ccc(N/C=C\C(=O)c2ccc(C)cc2)cc1OC	MazF activator 254.9
O=C(CSc1nnc(-c2ccc(Cl)cc2)n1-c1ccccc1)NN=Cc1ccccc1C(=O)O	none (no result: SARS 3CLpro inh, CCHF vOTU inh, Mtb bLac sens, MazF activator)
CC1CC(=O)C2=C(C1)OC(N)=C(C#N)C2c1coc2ccccc2c1=O (configuration not stated)	MazF activator 85.1
Cc1ccccc1C(=O)NC(=S)Nc1ccc(Oc2ccc(Cl)cc2)cc1	ugtP null kill 86
CN(C)S(=O)(=O)c1ccc(N2CCCC2)c(C(=O)NNC(=O)c2ccccc2)c1	Sa RN4220 lethal 95 (no result: SARS 3CLpro inh)
C[C@]12C(=O)N(c3ccccc3)C(=O)N1C1c3ccccc3OCC1C2c1ccccc1 (some centres not stated)	none (no result: SARS 3CLpro inh, CCHF vOTU inh, Mtb bLac sens, MazF activator)
ON=Cc1cc(Br)cc(Br)c1OCc1ccccc1	ugtP null kill 90.6 (no result: SARS 3CLpro inh, CCHF vOTU inh, Mtb bLac sens, MazF activator)
CC1CC=CC2C1C(=O)N(Cc1ccccc1)C2c1ccc2ccccc2c1Br (configuration not stated)	ugtP null kill 97.2, Sa RN4220 lethal 87.9 (no result: SARS 3CLpro inh, CCHF vOTU inh, Mtb bLac sens, MazF activator)
COc1ccc(Br)cc1C=c1sc2nc(-c3ccco3)nn2c1=O	none (no result: SARS 3CLpro inh, CCHF vOTU inh, Mtb bLac sens, MazF activator)
O=C(O)CC1c2ccc(C(F)(F)F)cc2S(=O)(=O)N1C1CCCCC1 (configuration not stated)	none (no result: SARS 3CLpro inh, CCHF vOTU inh, Mtb bLac sens, MazF activator)
C[C@H]1CC[C@@]2(C)[C@@H](CC[C@@H]3[C@@H]2CC[C@]2(C)[C@@H](O)CC[C@@H]32)C1	ugtP null kill 99.2, Sa RN4220 lethal 93.7
COC(=O)C1=C(C(=O)OC)C2N(C)c3ccc(OC)cc3[C@@]23CC(C(=O)OC)N(C(=O)c2cc(C)oc2C)C3=N1 (some centres not stated)	none (no result: SARS 3CLpro inh, CCHF vOTU inh, Mtb bLac sens, MazF activator)
